{"source": "PubChem BioAssay (NCATS)", "note": "Inconclusive results are not listed. Calls of active or inactive are those of the source. Calls follow the shape of the dose curve; as a rule, active = well fitted inhibition curve with a large enough effect; inconclusive = small, poorly fitted or top-dose-only effect; inactive = flat fitted curve, though single readings scatter. Peptide text beside a SMILES is read from it.", "data": [{"tested_on": "CRL-7250", "assay": "qHTS assay to identify novel small-molecules to repurpose for Merkel cell carcinoma treatment (AID 1296009); also: nearly all actives have a fitted effect of over 60% in size", "conditions": "MCC and control cell lines, CellTiter-Glo viability, 72 h; series mostly up to 92 µM; activity change, negative = cytotoxicity: at the top concentration", "source_text": "MCC is a rare and aggressive neuroendocrine skin cancer with limited treatment options. Approximately 80% of MCCs have the Merkel cell polyomavirus (MCPyV) DNA integrated into the host genome (virus-positive: VP-MCC) and viral oncogenes drive oncogenesis. The remaining MCCs are virus-negative (VN-MCC) and are caused by UV mutagenesis. To identify novel treatments for VP-MCC and/or VN-MCC we screened three VP-MCC cell lines (WAGA, MKL-1, MKL-2), three VN-MCC cell lines (MCC-13, MCC-26, UISO), and four immortalized, non-transformed control cell lines (HaCaT, HEK293T, CRL7250, NIH-3T3) against ~2,400 compounds in the NCGC Pharmaceutical Collection (NPC) and ~1,900 compounds in the Mechanism Interrogation PlatE (MiPE). Using cell viability as a readout (CellTiter-Glo assay) we found both overlapping and distinct drugs that can be repurposed for the treatment of VP-MCC and VN-MCC.\nA high-throughput screen was conducted in 1536-well white flat bottom plates (Corning) on a Kalypsys robotic system. Cell lines WAGA, MKL-1, MKL-2, MCC-13, MCC-26, UISO, HaCaT, HEK293T, CRL7250, and NIH-3T3 were screened against 2 small molecule annotated drug libraries NPC and MIPE in dose response (8 and 11 pt. respectively) measuring cell viability after 72 hours of incubation. […] A 1,536 pintool (Kalypsys) was used to transfer 23 nL of compound in DMSO to the 1,536-well assay plates. After 72 hr incubation at 37 degree celsius, 2.5 uL of CellTiter-Glo (Promega) was dispensed into each well using a BiorapTR. Plates were incubated at room temperature for 10 min, transferred to a ViewLux (PerkinElmer) and the luminescence was recorded using an exposure time of 2 seconds. Relative luminescence units (RLUs) were normalized to in-plate controls (no cells as a positive (cytotoxicity) control, DMSO as negative control) and the normalized data was processed using NCATS in-house software.", "values": [{"molecule": "CC[C@@H](Nc1c(Nc2cccc(C(=O)N(C)C)c2O)c(=O)c1=O)c1ccc(C)o1", "outcome": "inactive"}, {"molecule": "CCCC(=O)Nc1cccc(NC(=O)c2ccccc2Br)c1", "outcome": "inactive"}, {"molecule": "CC1NC(=O)CNC(=O)C(C(C)C)NC(=O)C2CCCN2C(=O)C(C(C)C)NC(=O)C(Cc2c[nH]c3ccccc23)NC1=O", "note": "(stereo not given) (cyclo(GAWVPV); configuration not given here)", "outcome": "inactive [at 17.4 µM]"}, {"molecule": "CCc1ccc(Cc2ccc3c(c2)[C@]2(OC3)O[C@H](CO)[C@@H](O)[C@H](O)[C@H]2O)cc1", "outcome": "inactive"}, {"molecule": "CCC(O)C(C)C1CCC(C(C)C(=O)O)O1", "note": "(stereo not given)", "outcome": "inactive"}, {"molecule": "C=C1CC23CC1CCC2C12OC(=O)C(C)(CCC1O)C2C3C(=O)O", "note": "(stereo not given)", "outcome": "inactive"}, {"molecule": "CC1(C)OC[C@H](NC(=O)Nc2ccc(Br)cc2Br)[C@H](c2ccccc2)O1", "outcome": "inactive"}, {"molecule": "C=C(C)[C@@H]1[C@H]2OC(=O)[C@H]1[C@]1(O)C[C@H]3O[C@]34C(=O)O[C@H]2[C@]14C", "outcome": "inactive"}, {"molecule": "COc1cc(S(C)(=O)=O)ccc1Nc1nc2ccc(-c3ccc(NC(=O)[C@H](C)c4ccc(F)cc4)cc3)cn2n1", "outcome": "inactive"}, {"molecule": "COc1cccc2c1CCC[C@H]2CN(C)CCc1ccc2ccoc2c1", "outcome": "inactive"}, {"molecule": "NC(Cc1c[nH]c2ccccc12)C(=O)NC(CCC(=O)O)C(=O)O", "note": "(stereo not given)", "outcome": "inactive"}, {"molecule": "C[N+]1(C)[C@@H]2C[C@@H](OC(=O)C(O)(c3cccs3)c3cccs3)C[C@H]1[C@@H]1O[C@@H]12", "outcome": "inactive"}, {"molecule": "O=S(=O)(O)c1ccc(Nc2ncnc3c2ncn3[C@@H]2O[C@H](CO)[C@@H](O)[C@H]2O)cc1", "outcome": "inactive"}, {"molecule": "CCOc1ccccc1OCCNC(C)Cc1ccc(OC)c(S(N)(=O)=O)c1", "note": "(stereo not given)", "outcome": "inactive"}, {"molecule": "O=C(/C=C/c1ccc(O)cc1)OC[C@H]1O[C@@H](OC(=O)/C=C/c2ccccc2)[C@H](O)[C@@H](O)[C@@H]1O", "outcome": "inactive [at 17.4 µM]"}, {"molecule": "O=C1NC(=O)C(=Cc2cccc(C(F)(F)F)c2)S1", "outcome": "inactive"}, {"molecule": "COc1cc(CCCO)ccc1O[C@@H]1O[C@H](CO)[C@@H](O)[C@H](O)[C@H]1O", "outcome": "inactive"}, {"molecule": "Cc1cc(O)c2c(c1)C(=O)c1cc(O)cc(O)c1C2=O", "outcome": "inactive"}, {"molecule": "CC1=C(C)C(=O)OC(C(C)C2C(O)CC3C4C5OC5C5(O)CC(OC6OC(CO)C(O)C(O)C6O)CC(O)C5(C)C4CCC32C)C1", "note": "(stereo not given)", "outcome": "inactive [at 17.4 µM]"}, {"molecule": "CNC(=O)c1ccc(-c2cnc3ncc(Cc4ccc5ncccc5c4)n3n2)cc1F", "outcome": "inactive"}, {"molecule": "C=C1C[C@@]23CCC4[C@@](C)(CCC[C@@]4(C)C(=O)OC)C2CC[C@@H]1C3", "note": "(stereo not given in full)", "outcome": "inactive"}, {"molecule": "COc1c2c(c(C)c3c1C(=O)OC3)OC1(C)CC(O)C34OC(OC)(CC(OC(C)=O)C3(C)C1C2)OC4(C)C", "note": "(stereo not given)", "outcome": "inactive [at 17.4 µM]"}, {"molecule": "O=C(Nc1nc2ccccc2n1CCN1CCOCC1)c1cccc([N+](=O)[O-])c1", "outcome": "inactive"}, {"molecule": "C=C1CC[C@H]2[C@@H](/C=C(\\C)C(=O)[C@@]3(OC(C)=O)C[C@H](C)[C@H](OC(C)=O)[C@@H]3[C@H]1OC(C)=O)C2(C)C", "outcome": "inactive [at 17.4 µM]"}, {"molecule": "NC(=O)C(O[C@@H]1O[C@H](CO[C@@H]2O[C@H](CO)[C@@H](O)[C@H](O)[C@H]2O)[C@@H](O)[C@H](O)[C@H]1O)c1ccccc1", "note": "(stereo not given in full)", "outcome": "inactive [at 17.4 µM]"}, {"molecule": "C[C@@H](NC(=O)C(=O)c1c[nH]c2ccc([N+](=O)[O-])cc12)c1ccccc1", "outcome": "inactive"}, {"molecule": "COc1cc(COC2OC(CO)C(O)C(O)C2O)cc(OC)c1O", "note": "(stereo not given)", "outcome": "inactive"}, {"molecule": "CC1(C)CC[C@]2(C(=O)O[C@@H]3O[C@H](CO[C@@H]4O[C@H](CO)[C@@H](O)[C@H](O)[C@H]4O)[C@@H](O)[C@H](O[C@@H]4O[C@H](CO)[C@@H](O)[C@H](O)[C@H]4O)[C@H]3O)CC[C@]3(C)C(=CCC4[C@@]5(C)CC[C@H](O[C@@H]6OC[C@@H](O)[C@H](O)[C@H]6O)[C@@](C)(C(=O)O)C5CC[C@]43C)[C@@H]2C1", "note": "(stereo not given in full)", "outcome": "inactive [at 9.27 µM]"}, {"molecule": "CC1(C)C2CCC1(C)C(OC(=O)C(O)(CC(=O)O)CC(=O)O)C2", "note": "(stereo not given)", "outcome": "inactive"}, {"molecule": "COc1ccccc1N1CCN(CC(C(=O)NC(C)(C)C)c2ccccc2)CC1", "note": "(stereo not given)", "outcome": "inactive"}, {"molecule": "CC(=O)OC[C@@]12[C@H](O)C[C@@H](C)[C@]3(C[C@@H](c4ccoc4)OC3=O)[C@H]1C[C@H](O)C[C@]21CO1", "outcome": "inactive [at 17.4 µM]"}, {"molecule": "C=C(C)[C@@H]1CC[C@]2(C(=O)O)CC[C@]3(C)C(CCC4[C@]5(C)C(CC[C@]43C)C(C)(C)[C@@H](O)[C@@H]5C(=O)O)C12", "note": "(stereo not given in full)", "outcome": "inactive [at 17.4 µM]"}, {"molecule": "COC(=O)c1c(CC=C(C)C)c(OC2OC(CO)C(O)C(O)C2O)c2ccccc2c1OC1OC(CO)C(O)C(O)C1O", "note": "(stereo not given)", "outcome": "inactive [at 17.4 µM]"}, {"molecule": "CC1(C)CC[C@]2(C(=O)O)CC[C@]3(C)C(=CCC4[C@@]5(C)CC[C@H](O)C(C)(C)C5CC[C@]43C)C2C1", "note": "(stereo not given in full)", "outcome": "inactive [at 17.4 µM]"}, {"molecule": "C=C1CCC2(OC1)OC1CC3C4CC=C5CC(O)CC(O[C@@H]6OC[C@@H](O)[C@H](O)[C@H]6O)C5(C)C4CCC3(C)C1(O)C2C", "note": "(stereo not given in full)", "outcome": "inactive [at 17.4 µM]"}, {"molecule": "C=C1C2(CCC(=O)OC2(C)C)CC(OC(=O)/C(C)=C/C)C2(C)C13OC14C(=O)OC(C)(C(=O)C12C(=O)OC4C)C3OC(C)=O", "note": "(stereo not given)", "outcome": "inactive [at 17.4 µM]"}, {"molecule": "COc1ccc(-c2cnc3c(-c4cccc5ncccc45)cnn3c2)cc1", "outcome": "inactive"}, {"molecule": "CC(/C=C/C1(O)C(C)(C)CC(O)CC1(C)O)OC1OC(CO)C(O)C(O)C1O", "note": "(stereo not given)", "outcome": "inactive [at 17.4 µM]"}, {"molecule": "COc1ncc2cc(C(=O)Nc3cc(C(=O)NCc4cccc(Cl)c4)ccc3Cl)c(=O)[nH]c2n1", "outcome": "inactive"}, {"molecule": "COc1cc(Nc2nc3c(s2)CCCC3c2ccccc2)ccc1-n1cnc(C)c1", "note": "(stereo not given)", "outcome": "inactive [at 9.27 µM]"}]}]}
